The values below come from PubChem BioAssay (NCI).

Each structure is given as a SMILES string. This is part of a sample that, as a whole, favours compounds with a hit. Of some 83,000 tested, about 20% had one in any assay.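 Method: cells in 96-well plates; compound added at one concentration; 48 h incubation; percent growth measured; values under 10 scored active.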 Activity calls are given as the source filed them.

The assay has as its system NCI-H23 lung. As to the kind of experiment: NCI-60 one-dose screen, 48 h (100 = growth as untreated, 0 = no growth, -100 = all killed). The note with it: 10 µM unless noted.
`O=C1COCCN1c1ccc(NCc2cn(C(=O)c3ccc(Cl)cc3)c3ccccc23)cc1`: the growth is 54.5% (inactive).

Take `COc1ccc(-c2cnc3ccccc3n2)cc1`: the growth is 93.2% (inactive).

Consider `CCOC(=O)C1=C(N)Oc2c(sc3c(C)cccc23)C1c1ccc(OC)cc1` (stereo not drawn), for which the growth is 46.4% (inactive).

As for `FC(F)(F)c1cc(Nc2ccc3c(OCCCN4CCOCC4)cccc3n2)ccc1Cl`, the growth is 60.8% (inactive).

On to `COc1cc(C(=O)c2cc(C)c3[nH]c4ccc(O)cc4c3c2C)cc(OC)c1OC`, for which the growth is 31.4% (inactive).

As for `Cc1ccc(C(=O)N/N=C/c2cccc(Oc3ccccc3)c2)cn1`, the growth is 70.7% (inactive).

Turning to `CC(=O)CC(c1cccs1)c1c(-c2ccccc2)[nH]c2ccccc12` (stereo not drawn), the growth is 66% (inactive).

For `NC(=O)C1(Nc2ccc(Br)cc2)CCCC1`, the growth was 97.5% (inactive).

Take `COc1ccc(-c2c(C(=O)NS(C)(=O)=O)n(Cc3cccc(C(F)(F)F)c3)c3ccccc23)cc1`: the growth is 97.4% (inactive).

Take `O=C1NC(=O)C(c2ccccc2)(c2ccccc2)N1Cc1cn(-c2c3ccccc3nc3ccccc23)nn1`: the growth is 85.5% (inactive).

On to `CCCCn1c(-c2ccc(C(=O)O/N=C(\N)c3ccc(OC)cc3)cc2)nc(-c2ccccc2)c1-c1ccccc1`, for which the growth was -41.9% (active).

As to `COc1cc(Nc2nc(NCCN)nc3cc[nH]c(=O)c23)cc(OC)c1`, the growth was 65.1% (inactive).

Regarding `COc1ccc(-c2[nH]c3ccc(OC)cc3c2/C=C(\C#N)S(=O)(=O)c2ccccc2)cc1`, the growth was 24.9% (inactive).

Turning to `COc1ccc(C2=Nn3c(nnc3-c3cc(Cl)cc(Cl)c3Cl)SC2)cc1`, the growth is 3.14% (active).

`COc1ccc(C(=S)N2CCN(c3cccc(C)c3)CC2)cc1OC`: the growth was 65.2% (inactive).

With `COc1cc(CCCO)c(OC)c(OC)c1OC`, the growth is 104% (inactive).

Take `O=C(Nc1nc2ccc(F)cc2s1)c1cccnc1Nc1ccc(Cl)cc1Cl`: the growth was 7.18% (active).

Turning to `Cc1cccc2c3c(sc12)C(c1ccc(F)cc1)C(C#N)=C(N)O3` (stereo not drawn), the growth is 21.3% (inactive).

As for `BrCCCc1n(Cc2ccc3ccccc3c2)c2ccccc2[n+]1Cc1ccc2ccccc2c1`, the growth is -81.3% (active).

Turning to `CCOC(=O)Cn1c(C)c(/C=N/NC(=O)c2cc3c(ccc4ccccc43)o2)c2ccccc21`, the growth is 27.7% (inactive).

With `CCOC(=O)c1sc2ncc(-c3ccc(OC)cc3)n2c1C`, the growth was 85.9% (inactive).

Regarding `O=c1c2cccc(F)c2sc2c(NCCCNCCO)nc3ccccc3c12`, the growth is 49.9% (inactive).

With `CNCCCNc1nc2ccccc2c2c(=O)c3cc(F)ccc3sc12`, the growth was 70.1% (inactive).

Take `CC(=O)OC[C@H]1OC(Sc2sc(C(=O)c3ccc(Cl)cc3)c(N)c2-c2nc3ccccc3s2)[C@H](OC(C)=O)[C@@H](OC(C)=O)[C@@H]1OC(C)=O` (stereo partly drawn): the growth is 63.3% (inactive).

As to `OC(c1ccccc1)C(NC(Cc1ccccc1)c1ccccc1)c1ccccc1` (stereo not drawn), the growth is 81.8% (inactive).

Regarding `CCOC(=O)c1cn2ncnc(Oc3ccc(NC(=O)NCCN(C)C)c(Cl)c3)c2c1C`, the growth is 75.5% (inactive).

`Cc1nc2ccccc2c(/C=C/c2ccccc2)c1C(=O)/C=C/c1ccc(C(F)(F)F)cc1`: the growth is -33.6% (active).

With `Cc1[nH]c(C(=O)Nc2ccc(C(=O)NCCN)cc2OC(C)C)c(Cl)c1Cl`, the growth is 79.5% (inactive).

`CN1CCN(c2ccc(-c3cnc4c(-c5csc6ccccc56)cnn4c3)cc2)CC1`: the growth was 14.3% (inactive).

`c1ccc(-c2nc3sc(-c4ccccc4)cn3n2)cc1`: the growth is 83.5% (inactive).

With `COc1c(B(O)O)cc(F)cc1-c1nc2ccc3[nH]ncc3c2c2c1CCCC2`, the growth was 0.235% (active).

For the compound `CNCCCC12CCC(c3ccccc31)c1ccccc12`, the growth is 92.1% (inactive).

In the case of `C=C1C(=O)O[C@H]2[C@H]1CC/C(COC(=O)C(C)c1ccc(CC(C)C)cc1)=C\CC[C@@]1(C)O[C@@H]21` (stereo partly drawn), the growth is 25.8% (inactive).

In the case of `CC1=C(C)C(=O)C(Nc2cccc(C(=O)OC(C)(C)C)c2)=C(Br)C1=O`, the growth is 85.9% (inactive).

As for `COc1ccc(C2CC(c3ccc(Nc4ccnc5cc(Cl)ccc45)cc3)=NN2C=O)cc1` (stereo not drawn), the growth is 76.9% (inactive).

`Cc1nc(NC(=O)COc2ccc(/C=C3\Cc4ccc(Cl)cc4C3=O)cc2)sc1C`: the growth is 100% (inactive).

For the compound `Cc1ccc2c(-c3cc(-c4ccccc4)nc(N)c3C#N)cc(=O)oc2c1`, the growth was 102% (inactive).

Regarding `CN(C)c1ccc(/C=N\Nc2cc(=O)[nH]c3ccc(Cl)cc23)cc1`, the growth is 82.8% (inactive).
